T cruzi growth: inhibitors of T. cruzi proliferation; T. cruzi beta-gal in NIH3T3, GalScreen luminescence, 90 h; inhibition, % at 8.34 µM; 77,000 tested, 5.9% active; AID 624255;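 active means mean inhibition above about 93%, with at least 55% of replicates each passing it, limit read from the data, passing the limit was not always enough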
Pf Dd2 inh: blocks growth of Plasmodium falciparum Dd2 parasites; P. falciparum Dd2 growth, SYBR Green, 72 h; hits give low values; activity change, % at 10 µM; 94,000 tested, 2.3% active; in the data active means activity change below about -80%
C diff HTS: C. difficile growth inhibition; Clostridium difficile clinical isolate growth, OD600, 24 h; hits give low values; growth activity, negative = inhibition, % at 16 µg/mL (by protocol); 86,000 tested, 0.25% active; AID 1259249;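 active means mean growth activity at or below -80% and every replicate also at or below -80%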;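 further: 0% = DMSO wells and -100% = levofloxacin 16 µg/mL wells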
* = called active by the depositor; . = not tested or not shown; ! = not active in a repeat. Compounds with a hit are over-represented: about 6.8% of the library has one in this group of screens.

SMILES | T cruzi growth | Pf Dd2 inh | C diff HTS
COCC(=O)N1[C@H](CO)[C@H](c2ccc(C#CCC3CCCC3)cc2)[C@@H]1C#N | 89 | -28 | 2
CCC(=O)N1CCC2(CC1)CN(CC1CCCCC1)[C@H](CO)c1c2c2ccc(OC)cc2n1C | . | 42 | .
CO[C@H]1CN(C)C(=O)c2ccc(NC(=O)C3CC3)cc2OC[C@@H](C)N(Cc2cncnc2)C[C@@H]1C | -7 | . | .
O=S(=O)(c1ccccc1)N1CC[C@@H]2[C@H](CO)Nc3ccc(C#Cc4ccccc4F)cc3[C@@H]21 | 69 | -28 | -3
COCCN(C[C@H]1N[C@H](CO)[C@H]1c1ccc(-c2cccc(F)c2)cc1)C(C)=O | -52 | 7 | -3
COc1ccccc1S(=O)(=O)N[C@@H]1CC[C@@H](CCn2cc(C3CCCCC3)nn2)O[C@@H]1CO | -44 | 22 | .
COc1ccc(C#Cc2cnc3c(c2)C(=O)N([C@@H](C)CO)C[C@@H](C)[C@H](CN(C)C(=O)CN(C)C)O3)cc1 | 21 | -67 | -7
O=C(C[C@@H]1CC[C@@H]2[C@H](COC[C@H](O)CN2C(=O)Nc2ccccc2)O1)NCc1ccncn1 | -31 | . | 1
C[C@@H]1CN([C@H](C)CO)C(=O)Cc2cc(NC(=O)CCCCCC(=O)Nc3ccccc3N)ccc2O[C@@H]1CN(C)Cc1ccc(C(F)(F)F)cc1 | 59 | -40 | 8
O=S(=O)(c1ccccc1)N1CC[C@@H]2[C@H]1c1cc(C#CC3CCCCC3)ccc1N[C@@H]2CO | . | -34 | -16
N#C[C@@H]1[C@H](c2ccc(C#Cc3ccccc3F)cc2)[C@H](CO)N1C(=O)C1CCC1 | 94 | -72 | -1
COc1ccc(CN(C)C[C@@H]2Oc3c(NC(=O)CCCCCC(=O)Nc4ccccc4N)cccc3C(=O)N([C@H](C)CO)C[C@H]2C)cc1 | . | -90* | -4
CO[C@H]1CN(C)C(=O)c2cc(NC(=O)c3ccc(-c4ccccc4)cc3)ccc2OC[C@H](C)NC[C@H]1C | . | -92* | .
CC(C)(C)[S@@](=O)N1Cc2cc(C(=O)NCCc3ccncc3)nc(-c3cccc(-c4ccccc4)c3)c2[C@H]1CCO | . | -85* | -6
C[C@H]1CN([C@@H](C)CO)C(=O)Cc2cc(NC(=O)Cc3ccccc3)ccc2O[C@H]1CN(C)Cc1ccc(C(=O)Nc2ccccc2N)cc1 | . | -86* | -4
C[C@@H]1CN([C@H](C)CO)C(=O)c2cc(-c3ccc(C#N)cc3)cnc2O[C@H]1CN(C)C(=O)Nc1ccc(F)cc1 | -17 | 24 | -4
O=C(C[C@@H]1CC[C@@H]2[C@H](COC[C@H](O)CN2S(=O)(=O)c2cccc(Cl)c2)O1)Nc1ccccc1 | 71 | -15 | 2
C[C@@H]1CN([C@H](C)CO)C(=O)c2cc(C#Cc3cccc(F)c3)cnc2O[C@@H]1CN(C)C(=O)C1CCC1 | -208 | -71 | 7
C[C@H](O)C#Cc1ccc2c(c1)O[C@@H](CN(C)C(=O)CN(C)C)[C@H](C)CN([C@@H](C)CO)S2(=O)=O | 4 | 22 | -1
COc1cccc(NC(=O)N[C@H]2C=C[C@@H](CC(=O)NCc3ccccn3)O[C@H]2CO)c1 | 14 | 3 | 10
COc1ccc(S(=O)(=O)N(C)C[C@H]2OCCCC[C@@H](C)Oc3ccc(NC(=O)c4ccccc4)cc3C(=O)N([C@@H](C)CO)C[C@@H]2C)cc1 | 91 | -83* | 17
C[C@@H]1CCCCO[C@H](CN(C)C(=O)c2ccccc2)[C@H](C)CN([C@@H](C)CO)C(=O)c2cc(NC(=O)Nc3cccc4ccccc34)ccc2O1 | 96 | -29 | 5
C[C@@H]1CN([C@@H](C)CO)C(=O)c2cc(NC(=O)C3CCCCC3)ccc2O[C@@H](C)CCCCO[C@@H]1CN(C)S(=O)(=O)c1ccc(F)cc1 | 36 | -82* | -1
O=C(C1CCCC1)N1CC(=O)N2[C@H](C1)[C@@H](c1ccc(C#CCc3ccccc3)cc1)[C@@H]2CO | . | -89* | -11
CCCNC(=O)Nc1ccc2c(c1)C(=O)N(C)C[C@H](OC)[C@@H](C)CN(Cc1ccc(-c3ccccn3)cc1)[C@H](C)CO2 | 7 | -27 | .
SMILES | T cruzi growth | Pf Dd2 inh | C diff HTS
C[C@H](CO)N1C[C@H](C)[C@@H](CN(C)C(=O)NC2CCCCC2)Oc2c(NC(=O)c3cnccn3)cccc2C1=O | 56 | 14 | 4
N#C[C@@H]1[C@H](c2ccc(-c3cccc(F)c3)cc2)[C@@H](CO)N1C(=O)NC1CCCC1 | 78 | -87* | 11
CO[C@H]1CN(C)C(=O)c2cc(NC(=O)Nc3cccc(F)c3)ccc2OC[C@H](C)N(C)C[C@H]1C | 16 | -40 | -1
CCC(=O)N1CC2(C1)[C@@H](c1ccc(-c3ccccc3C)cc1)[C@@H](CO)N2C(=O)CC | . | 12 | -2
CCCN(C)C[C@@H]1Oc2ncc(C#Cc3ccc(OC)c(OC)c3)cc2C(=O)N([C@H](C)CO)C[C@@H]1C | 24 | -82* | 8
O=C(C[C@@H]1CC[C@@H]2[C@H](COC[C@@H](O)CN2C(=O)Cc2ccccc2)O1)NC1CCCC1 | -21 | -1 | -2
O=C(Nc1ccccc1)N1CCCCN2[C@H](CO)[C@H](c3ccc(C#Cc4cccnc4)cc3)[C@@H]2C1 | 85 | -88* | -10
COCC(=O)Nc1ccc2c(c1)OC[C@H](C)N(Cc1ccncc1)C[C@H](C)[C@@H](OC)CN(C)C2=O | . | -85* | 6
O=C(Nc1ccccc1)N1CCCCN2[C@H](CO)[C@@H](c3ccc(-c4ccccc4F)cc3)[C@@H]2C1 | 88 | 11 | 50
C[C@H]1CCCCO[C@H](CN(C)Cc2ccc(Cl)c(Cl)c2)[C@@H](C)CN([C@@H](C)CO)C(=O)c2cc(NS(C)(=O)=O)ccc2O1 | 84 | -44 | 4
O=C(NCC[C@@H]1CC[C@H](NS(=O)(=O)c2ccccc2)[C@H](CO)O1)c1ccccc1F | 26 | -21 | 4
COc1ccc(-c2ccc3c(c2)[C@@H]2[C@@H](CCN2C(=O)Cc2cccnc2)[C@H](CO)N3C)cc1 | 76 | -3 | -4
CCCNC(=O)N1CCC2(CC1)CN(C(=O)NC1CCCC1)[C@@H](CO)c1[nH]c3cc(OC)ccc3c12 | . | -17 | 81
COCCNC(=O)C[C@H]1C[C@@H]2c3cc(NC(=O)c4cccnc4)ccc3O[C@@H]2[C@@H](CO)O1 | 20 | 15 | 2

Screening data deposited in PubChem by Broad Institute.
